Assay results from PubChem BioAssay AID1578 (Sanford-Burnham Center for Chemical Genomics, 2009).
Out of some 290,000 compounds screened, about 3,000 (1%) were called active. This is one part of a sample in which actives are shown more often than they occur. Cut-off read from the data, not from the text of the source: active = inhibition mostly above about 36% (no sharp cut-off); inactive = mostly below about 34%.

assay: inhibition of NOD1-driven NF-kB reporter – cell-based, luminescence, uHTS, primary screen (AID 1578); conditions: NOD1-driven NF-kB luciferase reporter cells, at 4 µM, hits give high values;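 note: HEK-293T reporter cells stimulated with the NOD1 agonist gamma-tri-DAP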

inhibition, inactive:
O=C(c1ccc(Br)cc1)C1CCc2occc2C1=O (centres undefined) -29.8%
CCNC1=C(Cl)C(=O)c2ccccc2C1=O 4.8%
CCCOC(=O)c1cc(=O)[nH]c2ccccc12 -5.2%
COC(=O)c1cc(=O)n(Cc2ccc3c(c2)OCO3)c(=Nc2ccc(F)cc2)s1 48.7%
Fc1ccc(C2=NN(c3ccccc3)C(c3ccco3)C2)cc1 (centres undefined) 4%
Cc1ccc(S(=O)(=O)N2c3ccccc3OCC2c2ccccc2)cc1 (centres undefined) -19.1%
Cc1cc(C=C2C(=O)c3ccccc3C2=O)c(C)n1-c1ccccc1 32.4%
CC(C)(C)c1ccc(-c2noc(-c3ccno3)n2)cc1 -6.3%
CN1/C(=C\C(=O)C[n+]2cccc(Br)c2)C(C)(C)c2ccccc21 30.4%
Cc1cc(N=CC2=C(O)CC(C)(C)CC2=O)no1 13.1%
CC(C)c1cccc(C(C)C)c1NC(=O)c1ccccc1 -17.6%
CC(C)(C)N1CC(COc2ccccc2)OC1=O (centres undefined) -21.9%
COC(=O)N/N=C/c1cc(Cl)cc(Cl)c1OCc1ccccc1F -1.4%
COc1cccc(CN2CCNC(=O)C2CC(=O)N2CCCCO2)c1OC (centres undefined) -10.5%
O=C(N[C@@H]1CCC(=O)N(CC[C@H](Oc2ccccc2)c2ccccc2)CC1)OCc1ccccc1 53.8%
COc1ccc(C#Cc2ccc3c(=O)c4ccccc4n(C)c3c2)cc1 25.7%
Nc1nccnc1C(=O)OCC(=O)NNC(=O)c1ccccc1 -27.6%
O=C(Nc1ccc(S(=O)(=O)Nc2nccs2)cc1)c1ccc(F)cc1 -13.9%
O=S(=O)(Cc1ncc(C(F)(F)F)cc1Cl)c1ccccc1 18%
CCOc1ccc(C(=O)O/N=C(\N)c2ccccn2)cc1 20.4%
CCOP(=O)(OCC)C1NC(=O)N(c2ccccc2)C1=O (centres undefined) -1.7%
NC(CCC(=O)O)C12CC3CC(CC(C3)C1)C2 (centres undefined) -26.1%
Cc1scc(C(=O)Nn2cnnc2)c1-c1ccccc1 -12.5%
O=[N+]([O-])c1ccc(CN2CCCCCC2)cc1 -21%
CCN(CC)CCNC(=O)CS(=O)Cc1nc(-c2ccc(C)cc2)oc1C (centres undefined) 13.6%
COc1ccc(/C=N/Nc2nnc(Cc3ccc(OC)c(OC)c3)c(=O)[nH]2)cc1OC 4.2%
Cc1c(C(C)C)c(=O)n(-c2ccc(S(=O)(=O)NC(C)C)cc2)n1C 8.6%
COc1ccc(N2CCN(C(=O)C3CCN(S(=O)(=O)c4c(C)noc4/C=C/N(C)C)CC3)CC2)cc1 -9.1%
CCC(=O)N1CCN(c2nc(-c3ccc(Cl)cc3)cs2)CC1 -12.7%
COc1ccc(/C=N/NC(=O)CSCc2ccc([N+](=O)[O-])cc2)cc1OC -10.4%
c1ccc(CSc2nnc(Cc3ccccn3)o2)cc1 -32.5%
COCCCNC(c1ccccc1)c1ccncc1 (centres undefined) -23.2%
CC(=O)N/C(=C\c1ccc(F)cc1)C(=O)OCc1ccccc1 -8%
O=C(c1cccc(S(=O)(=O)N2CCc3ccccc3C2)c1)N1CCN(c2ccc(O)cc2)CC1 -37.3%
COc1ccccc1N1CCN(C(=O)CCCNC(=O)Cn2cnc3sc(C)c(C)c3c2=O)CC1 17.8%
Cc1ccsc1C=Nc1ccc(O)cc1 27.4%
CC1CN=C(N(C(=O)Nc2ccccc2)c2ccc(F)cc2)S1 (centres undefined) 1.6%
Cc1ccc(SCc2cc(=O)[nH]c(/N=C(\N)Nc3cccc4ccccc34)n2)cc1 -11.6%
Cc1ccc(S(=O)(=O)Nc2ccc3nc(C)sc3c2)cc1 32.2%
O=C(Nc1nncs1)c1cccc(S(=O)(=O)N2CCc3ccccc32)c1 -12.7%
COc1cc(S(=O)(=O)NCc2ccncc2)c(OC)cc1C -15.2%
O=C(CSc1nccn1Cc1ccccc1)NC1CCCC1 12.2%
Cc1nnc(NC(=O)c2c(F)c(F)c(F)c(F)c2F)s1 -22.9%
COCc1c(C(=O)OCC(=O)c2c(N)n(CC(C)C)c(=O)n(C)c2=O)oc2ccccc12 32%
Cc1sc2nc(SCC(=O)N(C)Cc3ccccc3)n(-c3ccccc3)c(=O)c2c1C 3.3%
CCN1CCN(CC(=O)c2c[nH]c3ccc(C)cc23)CC1 -10.6%
Cc1cc(C)c2nc(NC(=O)c3ccc([N+](=O)[O-])o3)sc2c1 37.8%
Cc1nc(NCc2ccco2)c2c3c(sc2n1)CCC3 -54.6%
COc1ccc(OC)c(NC(=O)c2cc(-c3cc(C)ccc3O)n[nH]2)c1 3.5%
CCN(CC)C(=O)CSc1n[nH]c(=S)n1N -12.5%
C/C(=N/NC(=O)c1ccncc1)c1ccc(NC(=O)c2ccccc2)cc1 -8.8%
COc1ccc(C(=O)NC2CCN(CC(=O)NCc3ccccc3F)CC2)cc1 -30.3%
Cc1ccc(NC(=O)CCn2cccc2)cc1 3.6%
CCN(C(=O)COC(=O)c1cccnc1Nc1ccccc1F)C1CCS(=O)(=O)C1 (centres undefined) -22.9%
COc1ccccc1CCNC(=O)c1ccoc1C -33.7%
N#C/C(=C\c1cc([N+](=O)[O-])ccc1Cl)C(N)=O -44.7%
O=C(NC1CCCC1)C(c1ccc(F)cc1)N(C(=O)c1csnn1)c1ccccc1 (centres undefined) -27.7%
O=C(O)c1ccc(-c2nc3ccccc3[nH]2)cc1 -38.1%
CCN(CC)C(=O)c1ccc(-c2nnc(Nc3ccc(C(=O)N(C)C)cc3)c3ccccc23)cc1 37.7%
COc1ccccc1NC(=O)CS(=O)(=O)c1cn(CC(=O)N(C(C)C)C(C)C)c2ccccc12 -1.2%
COc1ccc(OC)c2c1sc(=NC(=O)c1cccc(N3C(=O)CCC3=O)c1)n2C -1.9%
CCOC(=O)CNC(=O)CSc1ncnc2c1cnn2-c1ccccc1 -10.2%
O=C(O)c1cccc(COc2ccccc2Cl)c1 97.2%
O=C1c2ccc(Oc3ccc([N+](=O)[O-])cc3)cc2C(=O)N1CCO -16.9%
O=c1c2ccccc2cnn1-c1ccc(Cl)cc1 -102%
Cn1nnnc1N=N/C(=N/Nc1ccccc1)c1ccccc1 -8.4%
O=C(Nc1ccccn1)N1CCOCC1 -28.5%
CCCN1C(=O)/C(=C/c2nc3ccccc3c(=O)[nH]2)c2ccccc21 -6.3%
COCCCN=C1NN=C(c2cc(C)n(Cc3ccccc3Cl)c2C)CS1 -46.7%
CC(C)(C)S(=O)(=O)/C(C#N)=C/c1sccc1C1OCCO1 -9.6%
O=C(Nc1ccc2c(c1)OCO2)Nc1ccc2c(c1)OCO2 -34.2%
CC(C)(C)OC(=O)N1CCC(CC2CC(c3cccc(Br)c3)=NO2)(C(=O)O)CC1 (centres undefined) -12.7%
CC(C)Cn1c(=O)c(C(=O)Nc2cnccn2)c(O)c2ccccc21 0.1%
CN(c1cc(=O)n2ccccc2n1)C1CCCCC1 -27.9%
Cc1nn(C(C)(C)C)c(OC(=O)c2ccco2)c1Sc1ccccc1 -2.8%
Cc1ccsc1/C=N/n1cnnc1 -5.7%
Cc1cnnn1-c1ccc(C(=O)CCl)cc1 19.4%
CN1CCN(S(=O)(=O)c2cccc(C(=O)Nc3sc4c(c3-c3nc5ccccc5[nH]3)CCCC4)c2)CC1 -16%
O=C(CCl)c1ccc2c(c1)CCN2C(=O)C1CCCCC1 13%
CCN1CCCC1CNC(=O)c1ccc(CS(=O)(=O)c2ccccc2C)o1 (centres undefined) 4.8%
COc1ccccc1NC(=S)NC(=O)/C=C/c1ccco1 -34.4%
CC1(C)CC(N2CCCC2)=CC(=[N+]2CCCC2)C1 27.8%
COc1ccc(-c2csc(NC(=O)c3cccs3)c2C(=O)O)cc1OC -46.6%
CCCc1nnc(NC(=O)C23CC4CC(CC(C4)C2)C3)s1 0.1%
COc1ccccc1CNC(=O)COC(=O)CNS(=O)(=O)c1ccc(C)cc1 -3%
CCn1c(SCC(=O)N/N=C(\C)c2ccncc2)nnc1-c1ccc(C)cc1 -7.3%
COc1ccc(C(=O)N/C(=C\c2ccccc2)C(=O)Nc2ccc(C(=O)O)cc2)cc1 0.4%

inhibition, active:
Brc1ccc(CNCC2CCCO2)cc1 (centres undefined) 64.4%
Cc1cc(C)c(C#N)c(SCC(=O)c2ccc(Cl)cc2Cl)n1 68.6%
O=C(O)c1ccc(Nc2nc3c(s2)CCCC3)cc1 69.2%
CCn1c(C)nc2cc(NC(=O)Nc3cccc(C(C)=O)c3)ccc21 27.9%
Cc1ccc(OCC(O)CNC2CCCC2)cc1C (centres undefined) 62.6%
COc1ccc(-n2c(Cc3cccn3C)nnc2SCC(=O)Nc2ccccc2C)cc1 57%
C=CCOc1ccccc1CNc1ccc2c(c1)OCCO2 58.5%
O=C(Nc1cccc(Cl)c1)Nc1nnc(CSCCOc2ccc(Cl)cc2)s1 67.8%
COc1ccc(/C=C/c2nc3ccccc3n2C)cc1 74.4%
CC(=O)c1cccc(OCC(O)CNCC2COc3ccccc3O2)c1 (centres undefined) 37.9%
Clc1cccc(CN2CCc3c([nH]c4ccccc34)C2)c1 73.3%
O=C(c1ccc(-c2ccccc2)cc1)N1CCN(c2nc3ccccc3o2)CC1 35.5%
